System: Plasmodium falciparum
Assay: GSK_TCMDC: Inhibition of Plasmodium falciparum 3D7 in whole red blood cells, using parasite LDH activity as an index of growth. Test compounds present at 2uM
Format: functional

SMILES | Inhibition [%]
CC(C)n1cc(CN2CCCC(C(=O)Nc3cccc(-c4cc5ccccc5[nH]4)c3)C2)cn1 (stereo not given) | 96
COc1ccc2nc3cc(Cl)ccc3c(Nc3ccc(O)c(CNC(C)C)c3)c2c1 | 100
Cc1ccc2[nH]c3c(NCCCN4CCOCC4)ncnc3c2c1 | 100
CC(=O)Oc1ccc(C(=O)Oc2ccccc2C#CC#N)cc1OC(C)=O | 93
CC(=O)O.C[C@H](NC(=O)[C@H](Cc1ccccc1)NC(=O)OC(C)(C)C)C(=O)N[C@@H](CC1CCCCC1)C(O)CN (stereo not given in full) | 96
O=C(O)C(F)(F)F.c1cc(CN2CCCCC2)cc(-c2csc(-c3nc4ccccc4[nH]3)c2)c1 | 90
CN(C)CCCOc1c(C(C)(C)C)cc(-c2cc(C(C)(C)C)c(OCCCN(C)C)c(C(C)(C)C)c2)cc1C(C)(C)C | 100
O=C(Cc1c[nH]cn1)Nc1ccc(-c2cccc(-c3nc4cc(F)ccc4[nH]3)c2)cc1 | 100
Cl.O=C(Nc1cc(Cl)cc(Cl)c1)Nc1ccnc2ccccc12 | 96
O=C(Nc1nc(-c2ccccn2)cs1)c1ccc(Br)s1 | 96
O=C(NCCc1ccccc1)[C@H](Cc1ccccc1)Nc1ccnc(NCC2CCCCC2)n1.O=C(O)C(F)(F)F | 86
CN(C)C1CCN(Cc2ccc(N3CCN(Cc4cccc5[nH]ccc45)CC3)nc2)CC1 | 80
Cc1cnn(-c2cccc(C(=O)NC3CCC(CCN4CCc5ccc(C#N)cc5CC4)CC3)c2)c1.Cl (stereo not given) | 94
Cc1noc(C)c1-c1cccc(C(=O)NC2CCN(CCNC(=O)C(c3ccccc3)c3ccccc3)CC2)c1.O=C(O)C(F)(F)F | 85
N#Cc1ccc(/C=C/C(=O)NCCCCCN2CCCN(C(=O)Nc3ccc(Cl)c(C(F)(F)F)c3)CC2)cc1 | 98
CCCN1CC[C@@H](CCCc2ccnc3ccc(O)cc23)[C@@H](CC)C1.Cl | 93
Cc1ccc(CCOCCCCCNCC(O)c2cc(Cl)c(N)c(Cl)c2)cc1 (stereo not given) | 99
COc1ccc2nccc(N3CCC(NCCNS(=O)(=O)c4ccc5c(c4)NC(=O)CS5)C3)c2n1.Cl (stereo not given) | 97
CC(C)c1ncc(-c2ccncc2)c(C2CCC(CNC(=O)c3cccnc3)CC2)n1 (stereo not given) | 89
Cc1cc(NCC2CCN(CC3CCCCC3)C2)nc(Nc2ccc(Br)cc2)n1 (stereo not given) | 100

SMILES | Inhibition [%]
CCCC1N=C(N)N=C(N)N1c1ccccc1.Cl (stereo not given) | 93
CCCCCn1c(Sc2ccc(C#N)c([N+](=O)[O-])c2)nnc1-c1ccc(Cl)cc1 | 88
Nc1nc(N)c2c(ccc3c2ccn3Cc2ccc(Cl)cc2)n1 | 100
CCCNCc1ccc(-c2ccc(CN(CCOC)C(=O)CCC(=O)c3ccc(OC)c(F)c3)cc2)nc1.O=C(O)C(F)(F)F | 100
CCCOc1ccccc1-c1nc2[nH]c3c(c2c(=O)[nH]1)CCN(C)C3 | 87
O=C(NCC1CC1)C1Cc2c([nH]c3ccc(Br)cc23)C2(CCN(CCc3ccccc3)CC2)N1 (stereo not given) | 88
CN1CCCC(COc2cc3c(cc2Br)CCN3C(=O)Nc2ccc(-c3ccncc3)c(Cl)c2)C1 (stereo not given) | 100
Cl.Clc1cnc2ccc3c(c2c1CCN1CCC(NCc2cc4c(cn2)OCCO4)CC1)OCCO3 | 92
Oc1cc(Nc2ccnc3cc(-c4ccc(CN5CCCCC5)o4)ccc23)c(Cl)cc1F | 100
COc1cc(C2Nc3ccc4ccccc4c3C3=C2C(=O)CC(C)(C)C3)ccc1Oc1ccc([N+](=O)[O-])cc1C#N (stereo not given) | 99
CC(CN1CCN(C)CC1)C(=O)Nc1cccc(-c2ccc(-c3nc4cc(F)ccc4[nH]3)cc2)c1 (stereo not given) | 100
N#Cc1ccc(NC(=O)NC2CCN(CCCCCNC(=O)/C=C/c3ccc(Cl)c(Cl)c3)CC2)cc1 | 98
O=C(CCc1c[nH]cn1)Nc1ccc(-c2ccc(-c3nc4ccccc4[nH]3)cc2)cc1 | 98
Clc1ccc2c(NCc3ccccc3)ccnc2c1 | 100
Fc1ccc(-c2cc3ncnc(N4CCN(CCN5CCCC5)CC4)c3s2)cc1 | 98
CN(C)CC(O)C(c1ccccc1)c1ccc(Cl)cc1.O=C(O)CCC(=O)O (stereo not given) | 99
Cc1ccc(Cn2cnc3cc(C(=O)Nc4ccc(-c5ccc(CN(C)C)cc5)cc4)ccc3c2=O)o1 | 82
O=C(O)C(F)(F)F.O=c1[nH]ccc2nc(N[C@@H]3CCNC3)nc(Nc3cc(Cl)cc(Cl)c3)c12 | 100
Cc1ccc(Nc2nc(N/N=C/c3cccc([N+](=O)[O-])c3)nc(Nc3ccccc3)n2)c(C)c1 | 91
COc1ccc(-c2nc(NC(=O)Cc3ccc(OC)c(OC)c3)sc2C)cc1 | 93

System: Plasmodium falciparum
Assay: GSK_TCMDC: Inhibition of Plasmodium falciparum Dd2 in whole red blood cells, using parasite LDH activity as an index of growth. Test compounds present at 2uM
Format: functional

SMILES | Inhibition [%]
CC(C)n1cc(CN2CCCC(C(=O)Nc3cccc(-c4cc5ccccc5[nH]4)c3)C2)cn1 (stereo not given) | 65
COc1ccc2nc3cc(Cl)ccc3c(Nc3ccc(O)c(CNC(C)C)c3)c2c1 | 100
Cc1ccc2[nH]c3c(NCCCN4CCOCC4)ncnc3c2c1 | 9
CC(=O)Oc1ccc(C(=O)Oc2ccccc2C#CC#N)cc1OC(C)=O | 61
CC(=O)O.C[C@H](NC(=O)[C@H](Cc1ccccc1)NC(=O)OC(C)(C)C)C(=O)N[C@@H](CC1CCCCC1)C(O)CN (stereo not given in full) | 64
O=C(O)C(F)(F)F.c1cc(CN2CCCCC2)cc(-c2csc(-c3nc4ccccc4[nH]3)c2)c1 | 16
CN(C)CCCOc1c(C(C)(C)C)cc(-c2cc(C(C)(C)C)c(OCCCN(C)C)c(C(C)(C)C)c2)cc1C(C)(C)C | 99
O=C(Cc1c[nH]cn1)Nc1ccc(-c2cccc(-c3nc4cc(F)ccc4[nH]3)c2)cc1 | 70
Cl.O=C(Nc1cc(Cl)cc(Cl)c1)Nc1ccnc2ccccc12 | 65
O=C(Nc1nc(-c2ccccn2)cs1)c1ccc(Br)s1 | 84
O=C(NCCc1ccccc1)[C@H](Cc1ccccc1)Nc1ccnc(NCC2CCCCC2)n1.O=C(O)C(F)(F)F | 53
CN(C)C1CCN(Cc2ccc(N3CCN(Cc4cccc5[nH]ccc45)CC3)nc2)CC1 | 17
Cc1cnn(-c2cccc(C(=O)NC3CCC(CCN4CCc5ccc(C#N)cc5CC4)CC3)c2)c1.Cl (stereo not given) | 48
Cc1noc(C)c1-c1cccc(C(=O)NC2CCN(CCNC(=O)C(c3ccccc3)c3ccccc3)CC2)c1.O=C(O)C(F)(F)F | 74
N#Cc1ccc(/C=C/C(=O)NCCCCCN2CCCN(C(=O)Nc3ccc(Cl)c(C(F)(F)F)c3)CC2)cc1 | 13
CCCN1CC[C@@H](CCCc2ccnc3ccc(O)cc23)[C@@H](CC)C1.Cl | 14
Cc1ccc(CCOCCCCCNCC(O)c2cc(Cl)c(N)c(Cl)c2)cc1 (stereo not given) | 98
COc1ccc2nccc(N3CCC(NCCNS(=O)(=O)c4ccc5c(c4)NC(=O)CS5)C3)c2n1.Cl (stereo not given) | 18
CC(C)c1ncc(-c2ccncc2)c(C2CCC(CNC(=O)c3cccnc3)CC2)n1 (stereo not given) | 88
Cc1cc(NCC2CCN(CC3CCCCC3)C2)nc(Nc2ccc(Br)cc2)n1 (stereo not given) | 78

SMILES | Inhibition [%]
CCCC1N=C(N)N=C(N)N1c1ccccc1.Cl (stereo not given) | 0
CCCCCn1c(Sc2ccc(C#N)c([N+](=O)[O-])c2)nnc1-c1ccc(Cl)cc1 | 29
Nc1nc(N)c2c(ccc3c2ccn3Cc2ccc(Cl)cc2)n1 | 99
CCCNCc1ccc(-c2ccc(CN(CCOC)C(=O)CCC(=O)c3ccc(OC)c(F)c3)cc2)nc1.O=C(O)C(F)(F)F | 47
CCCOc1ccccc1-c1nc2[nH]c3c(c2c(=O)[nH]1)CCN(C)C3 | 70
O=C(NCC1CC1)C1Cc2c([nH]c3ccc(Br)cc23)C2(CCN(CCc3ccccc3)CC2)N1 (stereo not given) | 25
CN1CCCC(COc2cc3c(cc2Br)CCN3C(=O)Nc2ccc(-c3ccncc3)c(Cl)c2)C1 (stereo not given) | 96
Cl.Clc1cnc2ccc3c(c2c1CCN1CCC(NCc2cc4c(cn2)OCCO4)CC1)OCCO3 | 18
Oc1cc(Nc2ccnc3cc(-c4ccc(CN5CCCCC5)o4)ccc23)c(Cl)cc1F | 81
COc1cc(C2Nc3ccc4ccccc4c3C3=C2C(=O)CC(C)(C)C3)ccc1Oc1ccc([N+](=O)[O-])cc1C#N (stereo not given) | 94
CC(CN1CCN(C)CC1)C(=O)Nc1cccc(-c2ccc(-c3nc4cc(F)ccc4[nH]3)cc2)c1 (stereo not given) | 98
N#Cc1ccc(NC(=O)NC2CCN(CCCCCNC(=O)/C=C/c3ccc(Cl)c(Cl)c3)CC2)cc1 | 4
O=C(CCc1c[nH]cn1)Nc1ccc(-c2ccc(-c3nc4ccccc4[nH]3)cc2)cc1 | 70
Clc1ccc2c(NCc3ccccc3)ccnc2c1 | 100
Fc1ccc(-c2cc3ncnc(N4CCN(CCN5CCCC5)CC4)c3s2)cc1 | 40
CN(C)CC(O)C(c1ccccc1)c1ccc(Cl)cc1.O=C(O)CCC(=O)O (stereo not given) | 4
Cc1ccc(Cn2cnc3cc(C(=O)Nc4ccc(-c5ccc(CN(C)C)cc5)cc4)ccc3c2=O)o1 | 12
O=C(O)C(F)(F)F.O=c1[nH]ccc2nc(N[C@@H]3CCNC3)nc(Nc3cc(Cl)cc(Cl)c3)c12 | 99
Cc1ccc(Nc2nc(N/N=C/c3cccc([N+](=O)[O-])c3)nc(Nc3ccccc3)n2)c(C)c1 | 97
COc1ccc(-c2nc(NC(=O)Cc3ccc(OC)c(OC)c3)sc2C)cc1 | 22
